Holding throughout (assay): DAPPL (digital affinity profiling via proximity ligation, sequencing); 10 mM Tris-HCl pH 7.5, 50 mM NaCl, 1 mM DTT, 4% glycerol, room temperature, 30 min; GST-TFs on glutathione beads, 16-mer random dsDNA library, 0.1% formaldehyde crosslink after washing; high values mean tight binding
Conditions in all cases: protein: recombinant; tags: N-terminal GST; dsDNA, one strand shown

In assay [1] the target is T1, ERF (Homo sapiens, UniProt P50548 1-548).
T1 sequence: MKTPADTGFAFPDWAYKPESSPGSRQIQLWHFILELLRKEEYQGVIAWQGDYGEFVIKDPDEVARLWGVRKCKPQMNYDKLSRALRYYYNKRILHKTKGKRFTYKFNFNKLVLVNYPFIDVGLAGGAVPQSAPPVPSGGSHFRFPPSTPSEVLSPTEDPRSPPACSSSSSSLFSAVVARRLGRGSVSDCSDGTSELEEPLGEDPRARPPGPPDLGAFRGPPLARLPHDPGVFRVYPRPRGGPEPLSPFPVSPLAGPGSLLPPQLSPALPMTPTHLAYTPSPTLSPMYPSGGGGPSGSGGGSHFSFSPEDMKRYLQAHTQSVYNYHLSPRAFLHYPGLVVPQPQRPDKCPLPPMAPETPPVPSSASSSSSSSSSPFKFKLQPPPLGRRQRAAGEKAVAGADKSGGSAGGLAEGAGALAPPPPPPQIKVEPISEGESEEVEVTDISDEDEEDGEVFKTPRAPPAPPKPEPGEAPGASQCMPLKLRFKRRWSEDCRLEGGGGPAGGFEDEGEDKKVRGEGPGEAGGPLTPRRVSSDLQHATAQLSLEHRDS
The essentials:
(§1)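 Pools of DNA-barcoded human transcription factors, expressed in yeast as GST fusions on glutathione beads and combined with a tag-only sample, were incubated with 200 nmole of a 16-mer random double-stranded DNA library. Incubation took 30 min at room temperature in Tris/NaCl/DTT/glycerol buffer and was followed by washing, 0.1% formaldehyde crosslinking, proximity ligation (BsaI/T4 ligase, 1 h, 37 °C), PCR amplification and sequencing on an Illumina NextSeq500. Binding signal is the ratio of a hexamer's read frequency for a factor to its frequency for the tag-only sample.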

In assay [2] the target is T2, ETS2 (Homo sapiens, UniProt P15036 1-469).
T2 sequence: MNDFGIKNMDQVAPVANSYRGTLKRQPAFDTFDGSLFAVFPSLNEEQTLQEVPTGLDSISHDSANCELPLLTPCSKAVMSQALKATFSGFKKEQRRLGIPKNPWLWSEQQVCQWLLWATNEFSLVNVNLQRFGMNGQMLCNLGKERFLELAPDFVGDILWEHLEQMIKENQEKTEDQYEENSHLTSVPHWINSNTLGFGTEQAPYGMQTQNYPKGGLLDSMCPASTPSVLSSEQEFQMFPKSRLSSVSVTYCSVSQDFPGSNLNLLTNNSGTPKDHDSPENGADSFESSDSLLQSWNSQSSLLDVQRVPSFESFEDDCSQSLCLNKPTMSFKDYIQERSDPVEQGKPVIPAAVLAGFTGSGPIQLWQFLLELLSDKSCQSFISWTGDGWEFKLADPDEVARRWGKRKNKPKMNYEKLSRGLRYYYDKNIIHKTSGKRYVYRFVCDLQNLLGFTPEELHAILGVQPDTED
In outline: as §1

In assay [3] the target is T3, SPDEF (Homo sapiens, UniProt O95238 1-335).
T3 sequence: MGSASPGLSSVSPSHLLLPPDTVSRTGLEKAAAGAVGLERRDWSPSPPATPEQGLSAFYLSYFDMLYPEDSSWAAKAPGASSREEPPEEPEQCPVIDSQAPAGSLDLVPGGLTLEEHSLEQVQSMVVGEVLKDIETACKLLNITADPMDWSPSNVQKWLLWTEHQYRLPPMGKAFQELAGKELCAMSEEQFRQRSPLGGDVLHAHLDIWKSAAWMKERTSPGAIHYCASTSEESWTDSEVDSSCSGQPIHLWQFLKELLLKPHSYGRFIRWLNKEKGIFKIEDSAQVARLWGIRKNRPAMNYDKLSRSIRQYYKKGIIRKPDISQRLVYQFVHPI
The essentials:
as §1

The target of assay [4] is T4, ETV7 (Homo sapiens, UniProt Q9Y603 1-341).
T4 sequence: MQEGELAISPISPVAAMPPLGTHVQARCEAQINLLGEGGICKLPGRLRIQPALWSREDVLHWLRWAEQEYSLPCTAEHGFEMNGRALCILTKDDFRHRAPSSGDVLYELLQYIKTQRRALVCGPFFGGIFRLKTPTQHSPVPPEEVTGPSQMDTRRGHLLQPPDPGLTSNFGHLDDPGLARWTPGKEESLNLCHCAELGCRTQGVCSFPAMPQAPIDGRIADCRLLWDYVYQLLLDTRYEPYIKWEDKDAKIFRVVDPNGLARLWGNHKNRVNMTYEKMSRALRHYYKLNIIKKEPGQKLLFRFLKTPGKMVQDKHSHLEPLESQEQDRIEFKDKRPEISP
In outline: as §1

The target of assay [5] is T5, ETV3 (Homo sapiens, UniProt P41162-2 1-143).
T5 sequence: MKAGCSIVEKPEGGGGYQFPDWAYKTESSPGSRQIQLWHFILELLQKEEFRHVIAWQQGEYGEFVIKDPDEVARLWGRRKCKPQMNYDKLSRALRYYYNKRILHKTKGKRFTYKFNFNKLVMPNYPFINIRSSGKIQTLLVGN
The essentials:
as §1

In assay [6] the target is ETV6 (Homo sapiens, UniProt P41212 1-452). The essentials:
as §1

Assay [7] has as its target T6, ETV3L (Homo sapiens, UniProt Q6ZN32 1-361).
T6 sequence: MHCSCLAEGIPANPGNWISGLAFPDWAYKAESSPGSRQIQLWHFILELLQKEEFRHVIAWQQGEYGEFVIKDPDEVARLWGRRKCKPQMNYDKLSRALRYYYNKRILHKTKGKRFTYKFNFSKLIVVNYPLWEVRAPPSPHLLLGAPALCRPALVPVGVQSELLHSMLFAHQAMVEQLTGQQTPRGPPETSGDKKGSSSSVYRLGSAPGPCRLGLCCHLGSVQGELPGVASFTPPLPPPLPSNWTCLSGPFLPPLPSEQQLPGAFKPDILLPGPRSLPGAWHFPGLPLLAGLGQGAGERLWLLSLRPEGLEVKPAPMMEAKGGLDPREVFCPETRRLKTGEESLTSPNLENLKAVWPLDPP
The essentials:
as §1

Assay [8] deals with T7, ELF5 (Homo sapiens, UniProt Q9UKW6-2 1-255).
T7 sequence: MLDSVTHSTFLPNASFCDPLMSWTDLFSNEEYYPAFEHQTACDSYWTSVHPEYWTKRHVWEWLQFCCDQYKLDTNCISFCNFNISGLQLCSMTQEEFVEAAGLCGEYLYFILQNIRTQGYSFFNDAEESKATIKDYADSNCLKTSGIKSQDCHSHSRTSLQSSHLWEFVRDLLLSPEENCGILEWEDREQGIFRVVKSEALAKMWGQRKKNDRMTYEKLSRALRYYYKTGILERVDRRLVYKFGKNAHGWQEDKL
The essentials: as §1

This passage reports binding signal results from PMC7862700, “An all-to-all approach to the identification of sequence-specific readers for epigenetic DNA modifications on cytosine”.

ETV6, sequence (P41212 whole entry): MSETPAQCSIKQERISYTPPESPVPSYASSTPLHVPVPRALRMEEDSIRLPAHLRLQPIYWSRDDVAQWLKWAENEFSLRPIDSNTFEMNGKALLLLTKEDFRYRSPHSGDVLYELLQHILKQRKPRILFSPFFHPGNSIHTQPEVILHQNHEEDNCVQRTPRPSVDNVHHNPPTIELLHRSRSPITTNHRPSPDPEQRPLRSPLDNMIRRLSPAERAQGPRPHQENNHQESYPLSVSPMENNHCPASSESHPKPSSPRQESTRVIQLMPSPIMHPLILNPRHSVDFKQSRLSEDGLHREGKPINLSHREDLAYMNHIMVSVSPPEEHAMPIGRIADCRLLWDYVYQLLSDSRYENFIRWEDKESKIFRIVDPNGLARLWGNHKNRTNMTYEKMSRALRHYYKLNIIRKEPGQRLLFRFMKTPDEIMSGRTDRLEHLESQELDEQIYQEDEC

GTTCGA: the binding signal in assay [1] was 1.23 fold enrichment (6-mer frequency, TF over GST control); in assay [2] it was 1.12 fold enrichment (6-mer frequency, TF over GST control); in assay [3] it was 1.01 fold enrichment (6-mer frequency, TF over GST control); in assay [4], 1.13 fold enrichment (6-mer frequency, TF over GST control); in assay [5] it was 1.06 fold enrichment (6-mer frequency, TF over GST control); in assay [6] it was 1.02 fold enrichment (6-mer frequency, TF over GST control).

In the case of AAGGCT, the binding signal in assay [7] is 1.02 fold enrichment (6-mer frequency, TF over GST control); in assay [3] it was 1.04 fold enrichment (6-mer frequency, TF over GST control); in assay [4] it was 1.06 fold enrichment (6-mer frequency, TF over GST control); in assay [8], 1.06 fold enrichment (6-mer frequency, TF over GST control); in assay [5], 1.04 fold enrichment (6-mer frequency, TF over GST control); in assay [6], 1.02 fold enrichment (6-mer frequency, TF over GST control).

Regarding AGACCT, the binding signal in assay [7] is 1.07 fold enrichment (6-mer frequency, TF over GST control); in assay [2], 1.01 fold enrichment (6-mer frequency, TF over GST control); in assay [8] it was 1.05 fold enrichment (6-mer frequency, TF over GST control); in assay [6] it was 1.11 fold enrichment (6-mer frequency, TF over GST control).

As to ACACCA, the binding signal in assay [7] is 1.04 fold enrichment (6-mer frequency, TF over GST control); in assay [8], 1.01 fold enrichment (6-mer frequency, TF over GST control); in assay [5], 1.02 fold enrichment (6-mer frequency, TF over GST control).

On to TGCCCT, for which the binding signal is 1.11 fold enrichment (6-mer frequency, TF over GST control) in assay [7]; 1.21 fold enrichment (6-mer frequency, TF over GST control) in assay [2]; 1.15 fold enrichment (6-mer frequency, TF over GST control) in assay [3]; 1.08 fold enrichment (6-mer frequency, TF over GST control) in assay [4]; 1 fold enrichment (6-mer frequency, TF over GST control) in assay [8]; 1.1 fold enrichment (6-mer frequency, TF over GST control) in assay [5]. In addition, the binding signal in assay [6] is 1.15 fold enrichment (6-mer frequency, TF over GST control).

Consider CCTGGG, for which the binding signal in assay [7] was 1.22 fold enrichment (6-mer frequency, TF over GST control); in assay [2] it was 1.14 fold enrichment (6-mer frequency, TF over GST control); in assay [3], 1.11 fold enrichment (6-mer frequency, TF over GST control); in assay [4], 1.39 fold enrichment (6-mer frequency, TF over GST control); in assay [8] it was 1.17 fold enrichment (6-mer frequency, TF over GST control); in assay [5], 1.08 fold enrichment (6-mer frequency, TF over GST control). Also, the binding signal in assay [6] was 1.1 fold enrichment (6-mer frequency, TF over GST control).

Turning to TTATTA, the binding signal is 1.11 fold enrichment (6-mer frequency, TF over GST control) in assay [7]; 1.07 fold enrichment (6-mer frequency, TF over GST control) in assay [2]; 1.12 fold enrichment (6-mer frequency, TF over GST control) in assay [3]; 1.11 fold enrichment (6-mer frequency, TF over GST control) in assay [4]; 1.13 fold enrichment (6-mer frequency, TF over GST control) in assay [8]; 1.14 fold enrichment (6-mer frequency, TF over GST control) in assay [5]. Besides, the binding signal in assay [6] was 1.13 fold enrichment (6-mer frequency, TF over GST control).

Turning to CAGATT, the binding signal is 1.02 fold enrichment (6-mer frequency, TF over GST control) in assay [2]; 1.03 fold enrichment (6-mer frequency, TF over GST control) in assay [5]; 1.02 fold enrichment (6-mer frequency, TF over GST control) in assay [6].

On to GTATCA, for which the binding signal in assay [7] is 1.09 fold enrichment (6-mer frequency, TF over GST control); in assay [2], 1.05 fold enrichment (6-mer frequency, TF over GST control); in assay [3] it was 1.08 fold enrichment (6-mer frequency, TF over GST control); in assay [4], 1.04 fold enrichment (6-mer frequency, TF over GST control); in assay [8], 1.03 fold enrichment (6-mer frequency, TF over GST control); in assay [5], 1.09 fold enrichment (6-mer frequency, TF over GST control). The binding signal in assay [6] was 1.01 fold enrichment (6-mer frequency, TF over GST control).
